# The list is not random: actives were taken first. Their share in the collection is about 11%.
# Pf growth 96h: Primary qHTS for delayed death inhibitors of the malarial parasite plastid, 96 hour incubation. P. falciparum luciferase reporter growth, 96 h. Potency, µM (doses to about 28.7 µM), inactives show at the highest dose activity change, negative = inhibition, most hits filed as inhibitors. 320,000 compounds, 6.9% hits; note: % is set by controls: 0 for no effect and ±100 for the full control effect
#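 Plates of compound plus infected erythrocytes (2% hematocrit, 0.05% parasitemia final) incubate 96 hours, 37 C, 5% CO2. Detection reagent added; reduced luminescence from the parasites' luciferase reporter flags inhibition.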
# Sm TGR inh: qHTS Assay for the Inhibitors of Schistosoma Mansoni Peroxiredoxins | Schistosoma mansoni thioredoxin glutathione reductase (TGR), Q962Y6 | purified TGR, DTNB reduction, TNB absorbance 405 nm | Potency, µM (titrated, usually from 114 µM), for the others: top-dose activity change, negative = inhibition, most hits filed as inhibitors | 360,000 compounds, 3% hits | AID 485364, 2010; note: % is set by controls: 0 for no effect and ±100 for the full control effect; nearly all actives have a fitted effect of over 60% in size
#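 First, TGR (20 nM dispensed) and NADPH were mixed with compound. Second, a 15 min room-temperature incubation followed. Third, further NADPH and then DTNB were added to start the reaction. Finally, TNB absorbance was monitored kinetically.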
# Pf growth 48h: Primary qHTS for delayed death inhibitors of the malarial parasite plastid, 48 hour incubation; P. falciparum luciferase growth in erythrocytes, 48 h; Potency, µM (series often up to 28.7 µM), for the others: at the top dose activity change, negative = inhibition, actives largely listed as inhibitors; 310,000 compounds, 5.9% hits; AID 504832, 2011; note: % is set by controls: 0 for no effect and ±100 for the full control effect
#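 Read-out is firefly luciferase luminescence from an integrated reporter in P. falciparum, so falling signal marks reduced parasite growth. Infected erythrocytes were at 2% hematocrit and 0.1% parasitemia (final) in Albumax-supplemented RPMI 1640.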
# AMA1-RON2 inh: qHTS for Inhibitors of AMA1-RON; Towards Development of Antimalarial Drug Lead: Primary Screen | Plasmodium falciparum AMA1 (3D7) - RON2 peptide interaction | AlphaScreen AMA1-biotinylated RON2 peptide binding | Potency, µM (highest dose often 58.2 µM), for inactives: at the highest dose activity change, negative = inhibition, hits mostly inhibitors | 360,000 compounds, 0.2% hits | AID 720542, 2013;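 note: 0% = vehicle wells and -100% = peptide control; nearly all actives have a fitted effect of over 45% in size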
#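 AMA1 (3D7) with his tag at 25 nM final met compounds first, then biotinylated RON2 peptide at 25 nM; detection used donor plus acceptor beads, 10 µg/mL apiece, read by AlphaScreen after 30 min at room temperature.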
# NS1 inh: qHTS Assay for Inhibitors of Influenza NS1 Protein Function; Potency, µM (titrated, usually from 46.1 µM), without a hit: at the top dose activity, positive = more growth; 270,000 compounds, 0.4% hits; calls by dose curve; note: actives are rising curves; nearly all actives have a fitted effect of over 50% in size
#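 Recovery from NS1-induced slow growth read by OD600 in budding yeast switched to galactose assay medium (pH 6.0, -URA) at 1:100 dilution. Compound 23 nl per well; the matching strain lacking NS1 serves as control.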
# The depositor's hits bear a star; u = inconclusive; x = not tested or not shown. Unless noted, calls come from the whole dose curve; as a rule, active = well fitted curve in the direction sought with a large enough effect; inconclusive = small, poorly fitted or top-dose-only effect, or another doubt; inactive = no such curve, though single readings can be large; an effect the other way counts as inactive or inconclusive. Potency is the fitted concentration of half-maximal effect.
SMILES,Pf growth 96h,Sm TGR inh,Pf growth 48h,AMA1-RON2 inh,NS1 inh
N[C@H](COP(=O)(O)O)C(=O)O,-19%,x,u,x,x
CC(C)C(NC(=O)C(CC(=O)O)NC(=O)C(CCCCN)NC(=O)C(N)CCCN=C(N)N)C(=O)NC(Cc1ccc(O)cc1)C(=O)O (stereo not given),1.5µM*,x,-1%,x,x
COc1ccc(C(c2nnnn2CS(=O)(=O)c2ccc(C)cc2)N2CCN(c3ncccn3)CC2)cc1 (stereo not given),u,0%,9.3µM*,-8%,12%
COC(=O)C1=C(c2ccc(OCc3ccccc3)cc2)C[C@@H]2CC[C@H]1N2C(=O)NCCN1CCOCC1,x,x,x,12%,x
CC1(C)CC(=O)C(C=Nc2cccnc2)=C(O)C1,7%,5%,33%,6%,-3%
CN(C)c1ccc(Nc2ncnc3sc4c(c23)CCCC4)cc1,x,-2%,x,x,x
CCCc1nc2ccc(C)cn2c1Cc1ccc(OC)cc1C,x,x,x,-7%,x
CCOc1cc(N2CCOCC2)c(OCC)cc1NCC(=O)N1CCN(Cc2ccccc2)CC1,5.9µM*,0%,u,u,-3%
CCCn1c(C(C)Nc2nc(-c3cc(Cl)c(N)c(Cl)c3)cs2)nc2cc(Cl)c(N3CCCCC3)cc21 (stereo not given),7.4µM*,-2%,u,34%,22%
CC(=O)c1cc2c(cc1NC(=O)c1c(C)nn(-c3ccc(C)cc3)c1-n1cccc1)OCO2,x,50%,x,x,x
O=C(CSc1nc2ccccc2c(=O)n1CCCN1CCOCC1)Nc1cccc(S(=O)(=O)N2CCCCCC2)c1,0.52µM*,6%,0.52µM*,-28%,-2%
Cn1nnnc1SCC1=C(C(=O)O)N2C(=O)C(NC(=O)C3CC3c3ccccc3)C2SC1 (stereo not given),73%,2.5µM*,40%,9%,x
O=C(NC1CCCCCC1)c1c2c(nc3ccccc13)CCN(Cc1ccccc1)C2,-29%,-7%,6%,-9%,16%
CCOc1ccccc1CN1CCN(Cc2ccc3cccc(OC)c3n2)CC1CCO (stereo not given),u,25µM*,0%,3%,22%
O=c1cc(C(F)(F)F)[nH]c2ccccc12,u,8%,-2%,-7%,3%
CN(CC(=O)Nc1c(Cl)cccc1Cl)C(=O)CNC(=O)c1ccc2ccccc2c1,21%,1%,1%,10%,x
CC1(C)OC(=O)C=C[C@]2(C)[C@H]3CC[C@@]4(C)[C@H](C(=O)O)OC(=O)[C@H]5O[C@]54[C@]3(C)C(=O)C[C@@H]12,17%,5%,10%,-6%,x
O=C(Nc1ccc(N2CCOCC2)c2nonc12)C1CCCC1,x,-6%,-3%,0%,7%
NC(=O)C1(N2CCCCC2)CCN(C(=S)NCCc2ccccc2)CC1,u,-2%,-26%,-7%,x
Cc1[nH]c(=O)[nH]c(=O)c1CSc1nnc([C@@H](NC(=O)OC(C)(C)C)C(C)C)o1,-25%,2%,-3%,4%,u
Cc1ccc(S(=O)(=O)CNC(=O)c2ccccc2)cc1,5%,20µM*,6%,0%,-2%
CN(C)CCn1c(=O)n(-c2cccc(Cl)c2)c(=O)c2c3c(sc21)CCCCC3,u,6%,13µM*,-27%,-3%
CCC(=O)NC(c1ccc(Cl)cc1Cl)c1ccc2cccnc2c1O (stereo not given),139%,0%,2.9µM*,8%,-115%
NC1=NC[C@H](c2ccccc2)N1CCCCC1CCCCC1,u,8%,u,12%,-3%
COc1ccc2c(c1)CCc1c(C(=O)NCc3cccnc3)noc1-2,19%,28µM*,-50%,-4%,-2%
SMILES,Pf growth 96h,Sm TGR inh,Pf growth 48h,AMA1-RON2 inh,NS1 inh
CC(=O)Cc1cc(O)c2ccccc2c1OC(=O)c1ccc(Br)cc1,5.9µM*,-3%,2.9µM*,-7%,3%
O=C(NCC(c1ccc2c(c1)OCO2)N1CCN(c2ccccc2)CC1)c1ccccc1F (stereo not given),x,12%,x,x,x
Nc1cccc(-n2cccc2)c1,23%,0%,34%,-5%,3%
COC(=O)c1ccccc1NC(=O)Cn1c(=O)n(CCCC(=O)NCc2ccccc2OC)c(=O)c2ccccc21,x,10%,x,x,x
C=CCn1c(SCC(=O)N2CCOCC2)nc2scc(-c3ccco3)c2c1=O,20%,4.5µM*,0%,-29%,13%
CCOc1ccccc1NC(=O)C1CCCN(S(=O)(=O)c2ccc(OC)c(C)c2)C1 (stereo not given),x,4%,10µM*,-3%,u
Cc1ccc(S(=O)(=O)N2CCC(=O)N(C(COCc3ccc(C(F)(F)F)cc3)C(C)C)CC2)cc1 (stereo not given),10µM*,-6%,u,5%,6%
Cc1ccc(C2/C(=C(\O)c3c(C)nc4c(C)cccn34)C(=O)C(=O)N2CCN(C)C)o1 (stereo not given),x,x,x,-1%,x
N#Cc1ccccc1S(=O)(=O)N1CCC(C(=O)Nc2cccc(C(=O)NC3CC3)c2)CC1,u,-11%,-14%,-2%,x
C[C@@H]1CN([C@@H](C)CO)C(=O)c2cc(N(C)C)ccc2O[C@@H](C)CCCCO[C@@H]1CN(C)S(=O)(=O)c1cccs1,x,x,x,7%,x
CCOc1ccccc1NC(=O)C1CCN(S(=O)(=O)c2cccs2)CC1,x,4%,x,x,x
COc1ccc(C(=O)C2CCCN(Cc3c(C)[nH]c4ccccc34)C2)c(OC)c1 (stereo not given),u,35µM*,u,x,2%
COc1ccc(NC(=O)Nc2c[nH]c(=O)[nH]c2=O)cc1OC,4%,5%,60%,-4%,2%
c1ccc(-c2noc(CN3CCc4sccc4C3)n2)cc1,u,x,18%,-7%,-7%
Cc1cc(C)c(S(=O)(=O)N(CC(=O)N2CCOCC2)C2CCCCC2)c(C)c1,u,4%,u,6%,-18%
COc1ccc(C(=O)NC(=S)N2CCCCC2)cc1,-3%,-14%,x,98%,u
Cc1ccc(S(=O)(=O)N2CCC(=O)N(C(COC(=O)Nc3ccccc3)Cc3ccccc3)CC2)cc1 (stereo not given),15µM*,-8%,u,-1%,19%
O=C(NCc1ccc(Cl)cc1)C(=O)NCC(c1ccco1)S(=O)(=O)c1cccs1 (stereo not given),x,40µM*,x,x,x
O=C(CSc1ncn[nH]1)CSc1ncn[nH]1,6%,40µM*,u,15%,x
O=C(O)C1=CCNCC1,x,x,x,3%,-3%
CC1(C)Cc2c(C#N)c(NCCN3CCOCC3)nc(-c3ccco3)c2CO1,10µM*,35µM*,13µM*,-5%,10%
S=C(c1ccc(-c2ccc(Br)cc2)o1)N1CCOCC1,275%,-6%,181%,u,-10%
COC(=O)c1c(-c2cccc(C)c2)csc1NC(=O)C1CCCO1 (stereo not given),4%,-13%,13µM*,-27%,1%
Cc1ccc2nsnc2c1NC(=S)NC(=O)c1ccco1,-73%,45µM*,30%,22%,12%

# Screens as filed in PubChem BioAssay.
